Bioassay records deposited in PubChem by Broad Institute.
Shown are actives, neighbours in structure and some others; about 6.7% of the full set was active somewhere.
T cruzi growth-1 = T. cruzi proliferation inhibition; T. cruzi beta-gal in NIH3T3, GalScreen luminescence, 90 h; inhibition, % at 8.34 µM; hit rate 5.9% among 77,000;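 active means mean inhibition above about 93%, with at least 55% of replicates each passing it, limit read from the data, passing the limit was not always enough; inconclusive means only one of those two conditions holds; inactive means neither condition holds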
C diff HTS = blocks growth of Clostridium difficile; growth activity, negative = inhibition, % at 16 µg/mL (by protocol); Clostridium difficile clinical isolate growth, OD600, 24 h; hits give low values; hit rate 0.25% among 86,000; AID 1259249;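 active means mean growth activity at or below -80% and every replicate also at or below -80%; inconclusive means mean at or below -80% but some replicate above -80%; inactive means mean growth activity above -80%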
Pf Dd2 inh = P. falciparum Dd2 growth inhibition; SYBR Green, 72 h; hits give low values; activity change, % at 10 µM; hit rate 2.3% among 94,000; AID 1159554; in the data active means activity change below about -80%; inconclusive means no clear call, values can overlap the other calls
T cruzi growth-2 = inhibitors of T. cruzi proliferation | hit rate 72% among 5,600 | T. cruzi beta-gal in NIH3T3, GalScreen luminescence, 90 h | inhibition, % at 8.35 µM | shares compounds with T cruzi growth-1;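 active means mean replicate inhibition above about 95% and at least 55% of replicates individually reaching it, limit read from the data; inconclusive means only one of the two criteria is met; inactive means neither criterion is met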
T cruzi growth-3 = Trypanosoma cruzi proliferation inhibition. shares compounds with T cruzi growth-1. hit rate 21% among 5,600. inhibition, % at 2.09 µM. T. cruzi beta-gal in NIH3T3, GalScreen luminescence, 90 h;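 active means mean inhibition above about 95%, with at least 55% of replicates also reaching it, limit read from the data; inconclusive means meets just one of the two conditions; inactive means meets neither condition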
NIH3T3 tox = NIH/3T3 (mouse) viability loss; shares compounds with T cruzi growth-1; NIH/3T3 viability, CellTiter-Glo ATP luminescence, 90 h; cytotoxicity (signal decrease), % at 8.35 µM; hit rate 14% among 5,600; AID 651742;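 active means mean signal decrease across replicates above about 35% based on untreated-well scatter, with enough replicates individually passing, limit read from the data; inconclusive means no rule stated though some were filed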
3T3 cytotox 2 = NIH/3T3 (mouse) viability loss; shares compounds with T cruzi growth-1; NIH/3T3 viability, CellTiter-Glo ATP luminescence, 90 h; inhibition, % at 24.9 µM; hit rate 56% among 5,600; AID 651744;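 active means mean loss of cell viability signal at or above a set limit, and enough replicates individually reaching it; inconclusive means meets only the mean limit or only the replicate share; inactive means meets neither condition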
Each line names hits and unclear results; the compound was inactive in the other large screens (follow-up assays come after a bar, where shown).

Cc1ccc(S(=O)(=O)N(C)C[C@H]2OCCCC[C@H](C)Oc3ccc(NS(=O)(=O)c4ccccc4)cc3C(=O)N([C@@H](C)CO)C[C@@H]2C)cc1	T cruzi growth-1 122 | T cruzi growth-2 105 | T cruzi growth-3 inactive | NIH3T3 tox inactive | 3T3 cytotox 2 inactive
CO[C@@H]1CN(C)C(=O)c2ccc(NC(=O)c3nc4ccccc4s3)cc2OC[C@@H](C)NC[C@H]1C	none (no result: C diff HTS)
C[C@@H]1CCCCO[C@@H](CN(C)Cc2ccc3c(c2)OCO3)[C@H](C)CN([C@@H](C)CO)C(=O)c2cc(NC(=O)Nc3ccc(C(F)(F)F)cc3)ccc2O1	T cruzi growth-1 inconclusive | T cruzi growth-2 99 | T cruzi growth-3 111 | NIH3T3 tox inactive | 3T3 cytotox 2 53
N#C[C@H]1[C@H](c2ccc(C#CC3CCCC3)cc2)[C@@H](CO)N1S(=O)(=O)c1ccccc1	T cruzi growth-1 100.0 | T cruzi growth-2 95.5 | T cruzi growth-3 99.2 | NIH3T3 tox inactive | 3T3 cytotox 2 105.7
O=C(C[C@@H]1C[C@H]2c3cc(NC(=O)c4ccc5c(c4)OCO5)ccc3O[C@H]2[C@H](CO)O1)NC1CCCCC1	none (no result: C diff HTS)
Cn1cnc(S(=O)(=O)N[C@H]2C=C[C@@H](CC(=O)NCC3CC3)O[C@H]2CO)c1	none (no result: C diff HTS)
CCCC(=O)Nc1ccc2c(c1)OC[C@@H](C)N(Cc1ccccc1F)C[C@H](C)[C@H](OC)CN(C)C2=O	none (no result: C diff HTS)
CN1[C@@H]2c3ccc(-c4cccc(F)c4)c(=O)n3C[C@@H]2[C@@H](CO)[C@@H]1C(=O)NCc1ccccn1	none (no result: Pf Dd2 inh)
C[C@@H]1CN([C@@H](C)CO)C(=O)c2cc(NS(=O)(=O)c3ccc(F)cc3)ccc2O[C@@H](C)CCCCO[C@H]1CN(C)S(=O)(=O)c1ccc(Cl)cc1	none
CCCNC(=O)Nc1ccc2c(c1)C(=O)N(C)[C@@H]1CC[C@@H](CC(=O)NCCCN(C)C)O[C@@H]1CO2	none
N#C[C@@H]1[C@@H](c2ccc(C#Cc3ccccc3F)cc2)[C@H](CO)N1C(=O)C1CC1	T cruzi growth-1 104 | T cruzi growth-2 103 | T cruzi growth-3 inactive | NIH3T3 tox inactive | 3T3 cytotox 2 inactive
C[C@H](CO)N1C[C@H](C)[C@@H](CN(C)C(=O)Nc2ccccc2)OCc2ccccc2-c2ccccc2C1=O	none (no result: C diff HTS)
C[C@H](CO)N1C[C@H](C)[C@H](CN(C)C(=O)Nc2ccccc2)OCc2ccccc2-c2ccccc2C1=O	none (no result: C diff HTS)
COc1ccc(CN2CC3(CN(Cc4ccccc4OC)C3)c3c([nH]c4cc(OC)ccc34)[C@H]2CO)cc1	none (no result: T cruzi growth-1)
COc1ccc(CN(C)C[C@H]2Oc3ccc(NC(=O)NC4CCCCC4)cc3C(=O)N([C@@H](C)CO)C[C@H]2C)cc1	none (no result: T cruzi growth-1)
C/C=C/c1ccc([C@H]2[C@@H](CO)N(S(=O)(=O)c3cccc(F)c3)[C@H]2C#N)cc1	T cruzi growth-1 111 | T cruzi growth-2 inactive | T cruzi growth-3 inactive | NIH3T3 tox inactive | 3T3 cytotox 2 inactive
CCC(=O)N1CC[C@@H]2[C@H]1c1cc(-c3cccc(OC)c3)ccc1N(C)[C@H]2CO	none
OC[C@@H]1[C@H](c2ccc(C3=CCCC3)cc2)[C@@H]2CN(CCC(F)(F)F)CCCCN12	T cruzi growth-1 104.2 | T cruzi growth-2 inconclusive | T cruzi growth-3 inactive | NIH3T3 tox inactive | 3T3 cytotox 2 104.7
CO[C@@H]1CN(C)C(=O)c2cc(NC(=O)Nc3ccccc3)ccc2OC[C@@H](C)N(CC2CC2)C[C@H]1C	none (no result: C diff HTS)
OC[C@@H]1[C@H](c2ccc(C#CC3(O)CCCC3)cc2)[C@H]2CN(Cc3ccncc3)CCCCN12	none
Cc1ccc(S(=O)(=O)N(C)C[C@@H]2OCCCC[C@@H](C)Oc3ccc(NS(=O)(=O)c4ccc(Cl)cc4)cc3C(=O)N([C@@H](C)CO)C[C@H]2C)cc1	none
COc1cccc(S(=O)(=O)N(C)C[C@H]2OCc3ccccc3-c3ccccc3C(=O)N([C@H](C)CO)C[C@@H]2C)c1	T cruzi growth-1 inconclusive | T cruzi growth-2 inactive | T cruzi growth-3 inactive | NIH3T3 tox inactive | 3T3 cytotox 2 inactive
O=C(NCC1CC1)[C@H]1[C@H](CO)[C@H]2Cn3c(ccc(-c4ccccc4)c3=O)[C@H]2N1Cc1cocn1	T cruzi growth-1 98 | T cruzi growth-2 inactive | T cruzi growth-3 inactive | NIH3T3 tox inactive | 3T3 cytotox 2 inactive
CN(C)C(=O)c1cccc(-c2ccc([C@H]3[C@H](CO)N4CCCCN(C(=O)C5CCCC5)C[C@@H]34)cc2)c1	T cruzi growth-1 inconclusive | T cruzi growth-2 99 | T cruzi growth-3 inactive | NIH3T3 tox inactive | 3T3 cytotox 2 inactive
CCc1csc(N2[C@H](C#N)[C@H](c3ccc(C4=CCCC4)cc3)[C@H]2CO)n1	T cruzi growth-1 103 | T cruzi growth-2 103 | T cruzi growth-3 inactive | NIH3T3 tox inactive | 3T3 cytotox 2 inactive
O=C(Nc1ccccc1)N1C[C@@H]2[C@H](c3ccccc31)[C@H](CO)N2Cc1ccccc1Cl	T cruzi growth-1 inconclusive | T cruzi growth-2 97.4 | T cruzi growth-3 inactive | NIH3T3 tox inactive | 3T3 cytotox 2 inactive
COc1ccc2c3c([nH]c2c1)[C@@H](CO)N(CC1CCOCC1)CC31CN(CC2CCOCC2)C1	none (no result: T cruzi growth-1)
C[C@@H]1CCCCO[C@H](CN(C)C(=O)Nc2ccc3c(c2)OCO3)[C@H](C)CN([C@@H](C)CO)C(=O)c2cc(NC(=O)Nc3ccc4c(c3)OCO4)ccc2O1	none (no result: C diff HTS)
COc1ccc(CN2C[C@H](O)COC[C@H]3O[C@H](CC(=O)NCc4ccncn4)CC[C@@H]32)cc1	none
O=C(N[C@@H]1CC[C@H](CC(=O)N2CCOCC2)O[C@H]1CO)c1ccc2c(c1)OCO2	none
Cc1ccc(S(=O)(=O)Nc2ccc3c(c2)C(=O)N([C@@H](C)CO)C[C@H](C)[C@H](CN(C)Cc2ccccc2)OCCCC[C@H](C)O3)cc1	none
CN(C)C(=O)c1cccc(-c2ccc([C@@H]3[C@@H](CO)N4CCCCN(S(C)(=O)=O)C[C@@H]34)cc2)c1	T cruzi growth-1 99 | T cruzi growth-2 inconclusive | T cruzi growth-3 inactive | NIH3T3 tox inactive | 3T3 cytotox 2 inactive
C[C@H](CO)N1C[C@H](C)[C@H](CN(C)C(=O)Nc2ccc3c(c2)OCO3)OCCCC[C@H](C)Oc2ccc(NC(=O)Nc3cccc4ccccc34)cc2C1=O	none
C[C@@H]1CN([C@@H](C)CO)C(=O)c2cccc(NC(=O)c3nc4ccccc4s3)c2O[C@@H]1CN(C)Cc1ccc(C(=O)O)cc1	none
COc1cccc(S(=O)(=O)N(C)C[C@H]2OCc3cn(nn3)CCCC(=O)N([C@@H](C)CO)C[C@H]2C)c1	none
OC[C@H]1[C@@H](c2ccc(-c3ccccc3F)cc2)[C@H]2CN(Cc3cccnc3)CCCCN21	none
COc1ccc2c3c(n(C)c2c1)[C@@H](CO)N(CC1CC1)CC31CN(C(=O)c2ccc3c(c2)OCO3)C1	none (no result: T cruzi growth-1)
CN1c2ccc(-c3ccccc3F)cc2[C@@H]2[C@@H](CCN2S(=O)(=O)c2ccccc2F)[C@@H]1CO	T cruzi growth-1 115.9 | T cruzi growth-2 100.1 | T cruzi growth-3 inactive | NIH3T3 tox inconclusive | 3T3 cytotox 2 40.8
